Assay [1] addresses T1, Ephrin type-B receptor 1 (Homo sapiens) (UniProt P54762).
T1 sequence (whole entry): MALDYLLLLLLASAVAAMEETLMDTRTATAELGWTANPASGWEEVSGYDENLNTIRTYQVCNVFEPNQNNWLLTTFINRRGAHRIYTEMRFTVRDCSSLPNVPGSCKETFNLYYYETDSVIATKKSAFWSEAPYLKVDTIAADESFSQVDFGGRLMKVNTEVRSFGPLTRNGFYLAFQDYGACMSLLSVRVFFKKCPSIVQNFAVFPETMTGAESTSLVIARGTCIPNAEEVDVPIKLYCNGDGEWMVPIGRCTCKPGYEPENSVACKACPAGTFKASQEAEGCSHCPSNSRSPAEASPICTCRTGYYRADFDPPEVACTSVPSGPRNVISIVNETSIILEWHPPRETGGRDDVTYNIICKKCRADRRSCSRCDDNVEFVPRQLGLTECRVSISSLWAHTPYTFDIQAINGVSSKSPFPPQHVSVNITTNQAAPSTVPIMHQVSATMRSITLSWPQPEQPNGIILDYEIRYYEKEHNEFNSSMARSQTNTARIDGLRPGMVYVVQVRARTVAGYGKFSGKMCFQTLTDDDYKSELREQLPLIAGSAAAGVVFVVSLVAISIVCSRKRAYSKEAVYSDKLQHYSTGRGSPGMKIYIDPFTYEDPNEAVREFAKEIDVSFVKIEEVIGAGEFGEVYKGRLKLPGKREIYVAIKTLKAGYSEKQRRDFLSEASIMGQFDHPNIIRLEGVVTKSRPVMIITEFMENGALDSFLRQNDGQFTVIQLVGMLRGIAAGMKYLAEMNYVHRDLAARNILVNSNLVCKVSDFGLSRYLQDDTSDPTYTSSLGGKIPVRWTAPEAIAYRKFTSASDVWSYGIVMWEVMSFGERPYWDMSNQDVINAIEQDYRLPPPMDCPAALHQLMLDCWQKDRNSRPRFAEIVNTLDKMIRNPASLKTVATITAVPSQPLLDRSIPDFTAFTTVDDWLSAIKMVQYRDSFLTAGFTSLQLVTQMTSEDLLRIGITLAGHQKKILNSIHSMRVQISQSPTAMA
The note with it: at 1 µM.

Assay [2] has as its target T1, Ephrin type-B receptor 1 (Homo sapiens). The note with it: at 10 µM.
Assay [3] has as its target T2, Ephrin type-B receptor 2 (Homo sapiens) (UniProt P29323).
T2 sequence (whole entry): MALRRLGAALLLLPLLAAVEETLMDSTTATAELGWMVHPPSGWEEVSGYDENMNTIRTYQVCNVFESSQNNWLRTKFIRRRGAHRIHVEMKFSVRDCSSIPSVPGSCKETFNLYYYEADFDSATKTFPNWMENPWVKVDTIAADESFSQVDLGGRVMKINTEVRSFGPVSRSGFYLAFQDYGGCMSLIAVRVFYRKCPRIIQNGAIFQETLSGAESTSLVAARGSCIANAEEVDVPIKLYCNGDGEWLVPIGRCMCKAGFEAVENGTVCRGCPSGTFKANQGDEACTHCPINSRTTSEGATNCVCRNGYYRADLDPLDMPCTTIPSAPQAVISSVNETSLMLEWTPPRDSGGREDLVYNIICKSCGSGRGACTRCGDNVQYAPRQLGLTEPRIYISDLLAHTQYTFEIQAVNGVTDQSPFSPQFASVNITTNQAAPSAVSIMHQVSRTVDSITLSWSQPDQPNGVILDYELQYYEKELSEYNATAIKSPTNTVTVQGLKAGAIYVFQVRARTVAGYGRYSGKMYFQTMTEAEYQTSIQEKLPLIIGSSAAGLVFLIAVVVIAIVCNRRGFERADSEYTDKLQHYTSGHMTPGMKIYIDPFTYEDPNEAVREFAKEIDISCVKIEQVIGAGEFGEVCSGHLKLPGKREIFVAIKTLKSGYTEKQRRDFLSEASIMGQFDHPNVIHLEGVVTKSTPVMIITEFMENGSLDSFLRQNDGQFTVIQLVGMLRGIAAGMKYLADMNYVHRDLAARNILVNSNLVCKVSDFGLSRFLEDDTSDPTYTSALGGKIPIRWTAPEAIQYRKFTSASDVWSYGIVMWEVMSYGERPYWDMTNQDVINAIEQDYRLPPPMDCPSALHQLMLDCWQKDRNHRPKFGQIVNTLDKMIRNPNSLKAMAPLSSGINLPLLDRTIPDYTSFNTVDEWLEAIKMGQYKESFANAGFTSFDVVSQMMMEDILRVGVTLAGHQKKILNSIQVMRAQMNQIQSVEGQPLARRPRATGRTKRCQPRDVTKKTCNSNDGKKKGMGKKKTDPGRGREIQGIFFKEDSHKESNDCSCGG
The note with it: at 1 µM.

Assay [4] concerns the target T2, Ephrin type-B receptor 2 (Homo sapiens). The note with it: at 10 µM.
Assay [5] concerns the target T3, Ephrin type-B receptor 3 (Homo sapiens) (UniProt P54753).
T3 sequence (whole entry): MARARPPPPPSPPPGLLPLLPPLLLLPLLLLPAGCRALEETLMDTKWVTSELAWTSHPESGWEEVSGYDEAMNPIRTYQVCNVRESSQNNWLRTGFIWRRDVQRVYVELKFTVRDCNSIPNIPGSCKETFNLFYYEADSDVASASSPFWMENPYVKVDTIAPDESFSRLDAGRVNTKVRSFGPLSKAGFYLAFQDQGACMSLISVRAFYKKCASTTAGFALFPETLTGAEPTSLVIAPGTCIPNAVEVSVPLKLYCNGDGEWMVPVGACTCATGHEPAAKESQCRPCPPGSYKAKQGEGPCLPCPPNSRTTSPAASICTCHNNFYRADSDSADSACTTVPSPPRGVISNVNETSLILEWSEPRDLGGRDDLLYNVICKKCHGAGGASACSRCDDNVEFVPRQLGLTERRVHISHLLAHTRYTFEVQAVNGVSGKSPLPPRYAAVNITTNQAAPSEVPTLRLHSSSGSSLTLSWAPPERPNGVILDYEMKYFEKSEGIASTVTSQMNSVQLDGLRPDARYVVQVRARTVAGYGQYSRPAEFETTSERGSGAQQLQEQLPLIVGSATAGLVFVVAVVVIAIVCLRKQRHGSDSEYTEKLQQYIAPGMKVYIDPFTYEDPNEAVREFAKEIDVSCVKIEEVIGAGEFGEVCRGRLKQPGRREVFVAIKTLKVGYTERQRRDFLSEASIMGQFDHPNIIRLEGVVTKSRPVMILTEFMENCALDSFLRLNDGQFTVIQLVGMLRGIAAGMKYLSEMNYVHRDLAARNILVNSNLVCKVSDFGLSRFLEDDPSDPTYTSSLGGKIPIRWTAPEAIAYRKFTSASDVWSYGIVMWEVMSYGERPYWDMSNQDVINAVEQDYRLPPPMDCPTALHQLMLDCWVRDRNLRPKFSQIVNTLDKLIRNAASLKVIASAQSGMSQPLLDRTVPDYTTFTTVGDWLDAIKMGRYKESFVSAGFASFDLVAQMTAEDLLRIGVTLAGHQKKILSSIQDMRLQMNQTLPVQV
The settings on record: at 1 µM.

In assay [6] the target is T4, Ephrin type-B receptor 4 (Homo sapiens) (UniProt P54760).
T4 sequence (whole entry): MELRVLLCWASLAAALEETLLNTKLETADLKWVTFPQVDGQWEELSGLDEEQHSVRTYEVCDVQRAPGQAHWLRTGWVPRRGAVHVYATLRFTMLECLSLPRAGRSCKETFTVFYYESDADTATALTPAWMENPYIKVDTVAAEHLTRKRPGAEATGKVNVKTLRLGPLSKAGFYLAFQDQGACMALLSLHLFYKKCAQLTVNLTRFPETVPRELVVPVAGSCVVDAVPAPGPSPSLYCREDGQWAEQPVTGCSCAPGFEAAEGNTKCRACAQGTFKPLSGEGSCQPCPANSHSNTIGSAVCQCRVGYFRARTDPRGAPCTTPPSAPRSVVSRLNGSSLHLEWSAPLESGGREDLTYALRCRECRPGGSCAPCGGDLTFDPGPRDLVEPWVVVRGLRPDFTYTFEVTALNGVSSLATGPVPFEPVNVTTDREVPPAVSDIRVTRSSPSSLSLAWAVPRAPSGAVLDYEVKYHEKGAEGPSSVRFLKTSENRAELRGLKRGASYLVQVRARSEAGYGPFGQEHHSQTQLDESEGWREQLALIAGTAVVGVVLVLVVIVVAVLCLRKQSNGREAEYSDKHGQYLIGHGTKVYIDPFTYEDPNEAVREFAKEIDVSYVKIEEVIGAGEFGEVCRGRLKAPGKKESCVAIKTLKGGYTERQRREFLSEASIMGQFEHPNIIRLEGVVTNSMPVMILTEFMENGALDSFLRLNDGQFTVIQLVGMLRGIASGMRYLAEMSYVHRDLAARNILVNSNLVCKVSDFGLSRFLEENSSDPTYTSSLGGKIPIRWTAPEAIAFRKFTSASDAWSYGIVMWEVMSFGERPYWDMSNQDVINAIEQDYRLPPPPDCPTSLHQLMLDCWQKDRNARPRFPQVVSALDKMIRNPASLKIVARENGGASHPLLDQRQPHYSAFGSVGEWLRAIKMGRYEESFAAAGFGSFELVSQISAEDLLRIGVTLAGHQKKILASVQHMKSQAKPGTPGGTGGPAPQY
The note with it: at 1 µM.

The target in assay [7] is T4, Ephrin type-B receptor 4 (Homo sapiens). The settings on record: at 10 µM.
The target in assay [8] is Receptor tyrosine-protein kinase erbB-4 (Homo sapiens) (UniProt Q15303). The note with it: at 1 µM.
Sequence of Receptor tyrosine-protein kinase erbB-4 (Homo sapiens) (Q15303 whole entry): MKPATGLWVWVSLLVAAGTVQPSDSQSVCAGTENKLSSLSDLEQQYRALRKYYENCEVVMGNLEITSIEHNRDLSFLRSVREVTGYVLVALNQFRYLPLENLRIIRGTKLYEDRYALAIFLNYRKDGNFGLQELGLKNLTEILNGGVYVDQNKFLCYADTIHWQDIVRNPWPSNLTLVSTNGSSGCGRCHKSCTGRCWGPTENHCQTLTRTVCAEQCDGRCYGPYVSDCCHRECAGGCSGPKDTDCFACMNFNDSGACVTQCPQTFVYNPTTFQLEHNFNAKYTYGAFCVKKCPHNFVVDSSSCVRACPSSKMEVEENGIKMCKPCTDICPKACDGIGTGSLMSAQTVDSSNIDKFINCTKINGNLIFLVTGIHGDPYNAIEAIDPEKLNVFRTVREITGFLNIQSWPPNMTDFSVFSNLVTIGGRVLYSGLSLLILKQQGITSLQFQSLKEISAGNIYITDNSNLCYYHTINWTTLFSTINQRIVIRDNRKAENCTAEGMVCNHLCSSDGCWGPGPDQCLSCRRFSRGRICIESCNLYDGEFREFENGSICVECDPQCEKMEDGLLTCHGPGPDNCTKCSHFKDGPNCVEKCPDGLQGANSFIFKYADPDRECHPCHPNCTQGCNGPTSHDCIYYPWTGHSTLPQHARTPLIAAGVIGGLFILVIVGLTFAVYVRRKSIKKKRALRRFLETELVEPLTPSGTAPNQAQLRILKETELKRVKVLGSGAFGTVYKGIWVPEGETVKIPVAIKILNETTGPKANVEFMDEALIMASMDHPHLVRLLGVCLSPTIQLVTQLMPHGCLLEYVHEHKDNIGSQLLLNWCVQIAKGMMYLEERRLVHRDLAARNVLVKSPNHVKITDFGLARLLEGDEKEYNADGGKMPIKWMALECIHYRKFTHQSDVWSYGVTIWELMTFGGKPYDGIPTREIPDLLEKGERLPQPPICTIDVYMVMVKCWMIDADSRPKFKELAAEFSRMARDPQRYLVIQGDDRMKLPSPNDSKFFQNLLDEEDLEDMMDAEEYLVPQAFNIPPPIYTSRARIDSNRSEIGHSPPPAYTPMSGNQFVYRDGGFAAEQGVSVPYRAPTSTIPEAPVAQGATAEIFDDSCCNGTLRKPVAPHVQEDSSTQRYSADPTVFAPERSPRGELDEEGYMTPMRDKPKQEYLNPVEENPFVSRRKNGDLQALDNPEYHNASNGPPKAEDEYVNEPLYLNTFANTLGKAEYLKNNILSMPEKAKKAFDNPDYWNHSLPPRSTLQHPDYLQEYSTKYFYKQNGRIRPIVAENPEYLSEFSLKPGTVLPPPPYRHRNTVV
Assay [9] shares this target. The note with it: at 10 µM.
In assay [10] the target is Focal adhesion kinase 1 (Homo sapiens) (UniProt Q05397). The settings on record: at 1 µM.
Sequence of Focal adhesion kinase 1 (Homo sapiens) (Q05397 2-1052 limits assumed): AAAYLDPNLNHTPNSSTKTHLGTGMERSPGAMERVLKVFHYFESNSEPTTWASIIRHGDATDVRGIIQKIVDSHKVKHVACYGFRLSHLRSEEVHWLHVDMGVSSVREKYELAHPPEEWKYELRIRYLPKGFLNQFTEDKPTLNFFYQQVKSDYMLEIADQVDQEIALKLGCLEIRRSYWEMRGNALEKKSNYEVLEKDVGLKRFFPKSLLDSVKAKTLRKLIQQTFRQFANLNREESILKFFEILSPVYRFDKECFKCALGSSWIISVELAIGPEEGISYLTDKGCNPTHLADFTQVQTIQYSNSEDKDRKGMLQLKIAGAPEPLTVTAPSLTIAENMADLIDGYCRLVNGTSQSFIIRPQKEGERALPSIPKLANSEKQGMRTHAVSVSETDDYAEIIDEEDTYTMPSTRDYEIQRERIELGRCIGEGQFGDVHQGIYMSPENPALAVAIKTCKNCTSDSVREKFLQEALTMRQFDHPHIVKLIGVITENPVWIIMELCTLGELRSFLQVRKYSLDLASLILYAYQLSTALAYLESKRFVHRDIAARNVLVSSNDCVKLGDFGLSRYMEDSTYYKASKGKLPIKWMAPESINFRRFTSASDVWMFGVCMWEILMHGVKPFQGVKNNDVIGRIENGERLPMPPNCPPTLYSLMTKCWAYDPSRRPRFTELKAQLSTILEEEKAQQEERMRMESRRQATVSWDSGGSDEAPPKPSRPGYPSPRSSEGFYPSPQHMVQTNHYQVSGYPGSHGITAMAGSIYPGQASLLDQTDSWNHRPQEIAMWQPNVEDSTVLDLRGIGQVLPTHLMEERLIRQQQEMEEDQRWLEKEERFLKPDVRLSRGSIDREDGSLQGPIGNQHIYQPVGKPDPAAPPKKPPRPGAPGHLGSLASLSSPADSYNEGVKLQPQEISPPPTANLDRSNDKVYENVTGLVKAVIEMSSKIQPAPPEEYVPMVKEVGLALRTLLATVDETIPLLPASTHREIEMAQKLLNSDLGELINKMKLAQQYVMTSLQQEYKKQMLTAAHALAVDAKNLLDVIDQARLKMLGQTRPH

For the compound `CC(C)n1cnc2/c(=N/c3cccc(Cl)c3)nc(NCCO)[nH]c21`, the residual activity was 81% in assay [1]; 20% in [2]; 102% in assay [3]; 35% in assay [4]; 108% (inactive) in [5]; 67% in assay [6]. Besides, the residual activity in assay [7] amounted to 22%; in assay [8], 94%; in [9] it was 107%; in [10], 46%.

As usually defined, the residual activity is the signal under treatment as a percentage of the control signal.

The values above are taken from ChEMBL document CHEMBL2218924, “A broad activity screen in support of a chemogenomic map for kinase signalling research and drug discovery” (Biochem J, 2013).
